From PMC5540273 (PLoS ONE, 2017)

How the values were obtained:
Details in all cases: concentration: 1 μM, replicates: in singlicate; n = 1
[1] = test system: T1, RSK1(Kin.Dom.2-C-terminal)
T1 construct: gene RPS6KA1

[2] = test system: T2, RSK2(Kin.Dom.1-N-terminal)
T2 construct: gene RPS6KA3

[3] = test system: T3, RSK2(Kin.Dom.2-C-terminal)
T3 construct: gene RPS6KA3

[4] = test system: T4, RSK3(Kin.Dom.1-N-terminal)
T4 construct: gene RPS6KA2

[5] = test system: T5, RSK3(Kin.Dom.2-C-terminal)
T5 construct: gene RPS6KA2

[6] = test system: T6, RSK4(Kin.Dom.1-N-terminal)
T6 construct: gene RPS6KA6

[7] = test system: T7, RSK4(Kin.Dom.2-C-terminal)
T7 construct: gene RPS6KA6

S6K1 = test system: S6K1
SBK1 = test system: SBK1
SGK2 = test system: SGK2
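Also: KINOMEscan kinase panel screen.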

Structure (SMILES) | %Inh [1] [%] | %Inh [2] [%] | %Inh [3] [%] | %Inh [4] [%] | %Inh [5] [%] | %Inh [6] [%] | %Inh [7] [%] | %Inh (S6K1) [%] | %Inh (SBK1) [%] | %Inh (SGK2) [%]
O=C(Nc1n[nH]c2nc(-c3cccs3)c(Br)cc12)C1CC1 [SB-735297] | 0 | 22 | 0 | 0 | 0 | 98.9 | 20 | 22 | 11 | 27
Cc1ccc(NC(=O)Nc2ccccc2F)cc1-c1ccc(C(=O)Nc2ccncc2)cc1 [GSK1398477] | 0 | 9 | 6 | 20 | 0 | 0 | 14 | 13 | 28 | 0
Cc1ccc(NC(=O)Nc2ccccc2)cc1-c1ccc(C(=O)Nc2ccncc2)cc1 [GSK1398471] | 10 | 0 | 1 | 3 | 7 | 0 | 6 | 0 | 5 | 0
Cc1cccc2c(-c3ccncn3)c(-c3ccc(F)cc3)nn12 [GW515532] | 50 | 9 | 8 | 6 | 19 | 0 | 87 | 1 | 9 | 14
CCn1c(-c2c(N)noc2C)nc2cnccc21 [SB-737856] | 0 | 16 | 8 | 15 | 0 | 0 | 22 | 0 | 15 | 0
COC(=O)c1cccc(NC(=O)NC2CCN(c3ccnc(Nc4ccc(F)cc4)n3)C2)c1 (stereo not shown) [GSK1379725] | 0 | 5 | 0 | 3 | 0 | 0 | 0 | 0 | 17 | 0
O=C(Nc1n[nH]c2cc(-c3ccsc3)ccc12)C1CC1 [SB-732932] | 19 | 27 | 0 | 71 | 16 | 29 | 24 | 13 | 44 | 4
Cc1c(Cn2c3ccccc3n3c(=O)cc(N4CCOCC4)nc23)cccc1C(F)(F)F [GSK2306394] | 0 | 4 | 30 | 5 | 1 | 0 | 11 | 0 | 9 | 0
CCCCc1nn2ncccc2c1-c1ccnc(NC2CC2)n1 [GW684374] | 28 | 26 | 0 | 0 | 0 | 0 | 32 | 0 | 0 | 0
CCc1ccc(-c2ccc3c(c2)-c2n[nH]cc2S(=O)(=O)N3C)cc1 | 30 | 7 | 52 | 5 | 17 | 1 | 20 | 0 | 0 | 0
Cc1ccc(NC(=O)c2ccc(Cl)cc2)cc1-c1ccc(C(=O)Nc2ccncc2)cc1 [GSK1398467] | 0 | 4 | 2 | 8 | 22 | 0 | 10 | 7 | 0 | 0
COc1nccc(-c2c(-c3ccc(F)cc3)ncn2CCCN2CCOCC2)n1 [SB-282852] | 11 | 27 | 17 | 0 | 38 | 0 | 36 | 29 | 0 | 36
Cc1ccccc1Cn1ccn2c(=O)cc(N3CCOCC3)nc12 [GSK2269905] | 0 | 9 | 20 | 11 | 0 | 0 | 17 | 0 | 4 | 0
COc1ccc(Nc2nccc(-c3ccc(NC(=O)c4cc5cc(F)ccc5[nH]4)cc3)n2)cc1 [GSK1229496] | 36 | 0 | 20 | 0 | 0 | 20 | 6 | 1 | 17 | 0
CC(C)c1ccc(O)cc1Nc1ccnc2ccc(C(F)(F)F)cc12 [GW482059] | 0 | 0 | 10 | 0 | 7 | 0 | 0 | 0 | 5 | 0
CNc1nc(-c2ccc3c(N)n[nH]c3c2)cc(N2C[C@@H](C(=O)NC3CCCCC3)OC[C@H]2C)n1 [GSK2375584] | 19 | 0 | 14 | 9 | 6 | 0 | 20 | 10 | 0 | 0
CS(=O)(=O)CCNCc1nc(-c2ccc3ncnc(Nc4ccc(OCc5ccccc5)c(Cl)c4)c3c2)cs1.Cl [GW582764] | 0 | 15 | 2 | 9 | 0 | 0 | 8 | 6 | 23 | 0

Structure (SMILES) | %Inh [1] [%] | %Inh [2] [%] | %Inh [3] [%] | %Inh [4] [%] | %Inh [5] [%] | %Inh [6] [%] | %Inh [7] [%] | %Inh (S6K1) [%] | %Inh (SBK1) [%] | %Inh (SGK2) [%]
NS(=O)(=O)c1cccc(N/C=C2\C(=O)Nc3ccc(S(=O)(=O)Cc4c(Cl)cccc4Cl)cc32)c1 [GSK398099] | 100 | 6 | 0 | 10 | 0 | 0 | 2 | 0 | 21 | 8
CNc1cc(-c2ccc3c(N)n[nH]c3c2)nc(N)n1 [GSK2224810] | 26 | 14 | 0 | 1 | 0 | 37 | 37 | 0 | 7 | 0
CC(C)c1cc(-c2ccc3c(N)n[nH]c3c2)nc(N)n1 [GSK2250882] | 0 | 18 | 0 | 0 | 5 | 0 | 17 | 0 | 16 | 0
FC(F)(F)c1ccccc1-c1cc(-c2c[nH]nc2-c2ccccn2)ccn1 [GW679396] | 13 | 0 | 0 | 6 | 0 | 0 | 22 | 0 | 13 | 0
Nc1ncnc2occ(-c3ccc4c(c3)CCN4C(=O)Cc3cc(F)ccc3F)c12 [GSK2645446] | 0 | 0 | 7 | 0 | 16 | 0 | 15 | 0 | 10 | 0
c1ccc(-c2ccnc3[nH]ccc23)cc1 [SB-693578] | 0 | 30 | 27 | 0 | 0 | 29 | 17 | 26 | 17 | 4
Fc1ccc(-c2nc[nH]c2-c2ccncc2)cc1 [SB-217360] | 47 | 34 | 4 | 0 | 6 | 16 | 87 | 8 | 0 | 0
COc1ccc(Nc2nccc(N3CCC(NC(=O)C(C)c4ccc(Cl)cc4)C3)n2)cc1 (stereo not shown) [GSK1379735] | 0 | 5 | 7 | 14 | 0 | 0 | 7 | 2 | 0 | 11
CNCc1ccc2nc(NC(=O)c3ccc(C(C)(C)C)cc3)cn2c1 | 8 | 32 | 37 | 1 | 0 | 27 | 7 | 17 | 27 | 12
CS(=O)(=O)CCNCc1nc(-c2ccc3ncnc(Nc4ccc5c(cnn5Cc5ccccc5)c4)c3c2)cs1.Cl.Cl [GW569716] | 0 | 0 | 0 | 0 | 4 | 0 | 5 | 5 | 0 | 7
O=C1NC(=O)C(c2ccc(Cl)cc2)=C1Nc1cccc(Cl)c1 [SB-317651] | 0 | 23 | 0 | 18 | 23 | 0 | 13 | 36 | 0 | 6
Cc1cnc(N)c(/C=C/c2cncc(C(=O)NCCc3ccc(Cl)cc3Cl)c2)c1.Cl [GSK190937] | 0 | 0 | 2 | 0 | 0 | 0 | 20 | 0 | 19 | 0
CN1c2ccc(-c3ccc(C(N)=O)cc3)cc2-c2[nH]ncc2S1(=O)=O | 47 | 17 | 35 | 0 | 41 | 0 | 38 | 0 | 0 | 8
COc1ccc(CSc2nnc(-c3ccc4nccn4c3)o2)cc1C(F)(F)F | 44 | 12 | 10 | 8 | 6 | 30 | 0 | 0 | 0 | 4
COc1ccc(-c2coc3ccc(-c4nnc(C)o4)cc23)cc1 | 4 | 0 | 0 | 0 | 8 | 22 | 15 | 0 | 0 | 0
COC(=O)C(NC(=O)NC1CCN(c2ccnc(Nc3ccc(F)cc3)n2)C1)c1ccccc1 (stereo not shown) [GSK1379712] | 18 | 0 | 38 | 0 | 11 | 0 | 7 | 0 | 8 | 8
Cl.Cl.Cl.N#Cc1ccc(CCNc2nccc(-c3cccc(CN4CCNCC4)c3)n2)cc1 [GSK2137462] | 0 | 0 | 0 | 0 | 13 | 0 | 31 | 34 | 24 | 0
